In PubChem BioAssay AID1508608 (The Scripps Research Institute Molecular Screening Center, 2020) one finds activation data, which are given here for 103 molecules.

About 20 (0.9%) of roughly 2,300 compounds were called active. The entries come from a sample that favours actives as a whole. A number with no mark means an inactive call.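 The calls were made as follows: active = mean activation across replicates above 26.72%, the hit cutoff set for this confirmation screen; inactive = the rest.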

Chain of G-protein coupled receptor 151 (Homo sapiens) (Q8TDV0 whole entry, looked up): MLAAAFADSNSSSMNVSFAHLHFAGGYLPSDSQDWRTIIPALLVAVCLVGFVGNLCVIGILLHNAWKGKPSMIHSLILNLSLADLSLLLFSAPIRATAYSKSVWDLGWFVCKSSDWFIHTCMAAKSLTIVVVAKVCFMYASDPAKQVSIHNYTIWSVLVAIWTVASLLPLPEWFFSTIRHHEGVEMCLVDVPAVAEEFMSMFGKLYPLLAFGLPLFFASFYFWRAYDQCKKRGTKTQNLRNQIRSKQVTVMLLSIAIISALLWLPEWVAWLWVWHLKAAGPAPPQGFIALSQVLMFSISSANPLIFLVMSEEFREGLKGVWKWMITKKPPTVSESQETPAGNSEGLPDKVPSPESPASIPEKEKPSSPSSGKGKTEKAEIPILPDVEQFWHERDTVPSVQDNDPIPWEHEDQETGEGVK

The experiment addresses G-protein coupled receptor 151 (Homo sapiens) (UniProt Q8TDV0). Kind of experiment: GPR151 activators, triplicate retest, confirmation, cell-based, PathHunter beta-arrestin, luminescence, set 2 (AID 1508608).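 Also: 0% = plate median of compound wells and 100% = EA reagent high control.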 The settings on record: GPR151 PathHunter beta-arrestin cells, 90 min, at 11.2 µM, stronger effect = higher value, 100% = signal from added EA reagent.
Consider `O=C(CSc1nc(-c2ccccc2)cn1-c1ccccc1)Nc1ccccc1Cl`, for which the activation was 6.36%.
In the case of `CCOc1ccc(NC(=O)CN2CCN(CC(=O)Nc3ccc(N(C)C)cc3)CC2)cc1`, the activation was -2.91%.
On to `Cc1cccc(-c2nc3ccccc3c(=O)n2Cc2ccccc2C)c1`, for which the activation was 1.61%.
The figure for `COc1cccc(NC2c3ccccc3C(=O)N2c2cccnc2)c1` (stereo not drawn) is 0.11%.
Next, `C#CCOc1c(Br)cc(C=O)cc1OC`: -0.43%.
The figure for `O=C(NCCCN1CCCC1)C(=O)Nc1ccc2nc3n(c(=O)c2c1)CCCCC3` is -2.06%; for `O=C(Nc1nc(-c2ccc(I)cc2)cs1)c1ccc(Cl)s1` it is 4.72%.
On to `CC(=O)n1nc(-c2ccco2)nc1SCc1ccccc1`, for which the activation was 2.59%.
For `CC1C(=O)Nc2ccc(S(=O)(=O)Nc3ccc(F)c(Cl)c3)cc2NC1=O` (stereo not drawn), the activation is 4.91%.
Next, `CCCCNC(=O)c1ccc2c(c1)ncn2-c1cc(OC)c(OC)c(OC)c1`: 3.91%.
The figure for `CCC(C)NC(=O)c1cc2c(=O)oc3ccccc3c2s1` (stereo not drawn) is 1.06%.
Next, `S=c1[nH]nc(OCc2ccc(Cl)cc2Cl)n1-c1ccccc1`: -1.15%; `CC(C)[C@@H]1NC(=O)[C@@H]2C[C@H](NCc3cn(C)nc3-c3ccccc3)CN2C1=O`: -1.25%.
Consider `CCOC(=O)C1=C(C)N=c2s/c(=C\c3cc(C)n(-c4ccc(C(=O)OCC)cc4)c3C)c(=O)n2C1c1ccc(OC)c(OC)c1` (stereo not drawn), for which the activation was 1.8%.
Turning to `FC(F)(F)c1nc(Nc2ccccc2Cl)sc1-c1ccccc1`, the activation is 4.88%.
`CN1CCN(c2cc(-c3cn[nH]c3)ccc2NC(=O)Cc2cccc(Cl)c2)CC1`: the activation was 35.5% (active).
For `O=c1/c(=C\c2ccccc2Cl)sc2nc3ccccc3n12`, the activation was -1.37%.
In the case of `COC(=O)Cn1c(CN2CCOCC2)nc2c1c(=O)n(C)c(=O)n2C`, the activation is -2.55%.
The figure for `CCOc1ccc(/C=N/NC(=O)c2ccccc2OC(C)C)cc1O` is -4.49%; for `CCCCc1ccc(C(=O)N/C(=C\c2ccc(C)cc2)C(=O)Nc2ccc([N+](=O)[O-])cc2)cc1` it is -6.88%.
Consider `CCC[n+]1c(/C=C2\Sc3ccccc3N2CC)ccc2ccccc21`, for which the activation was 15.4%.
Next, `O=C(NCCC12CC3CC(CC(C3)C1)C2)c1cc([N+](=O)[O-])ccc1N1CCOCC1`: 6.89%; `CC1=C(C(=O)OCC(C)C)C(c2ccc(Cl)cc2Cl)NC(=O)N1` (stereo not drawn): 1.8%.
Take `Cn1c(=O)oc2cc(S(=O)(=O)N3CCCC(C(=O)N4CCOCC4)C3)ccc21` (stereo not drawn): the activation was 11.4%.
In the case of `CCCOC1CCCN(Cc2c(C(=O)N(C)CCc3ccccc3)nc3sccn23)C1` (stereo not drawn), the activation was 6.38%.
With `Cc1ccc(CN2CCN(Cc3ccc4cc(F)ccc4n3)CC2CCO)o1` (stereo not drawn), the activation was 4.51%.
Turning to `CC(=O)C1C(c2cccc([N+](=O)[O-])c2)c2c(n[nH]c2C)CC1(C)O` (stereo not drawn), the activation was 0.19%.
Next, `COC(=O)c1c(NC(=O)COc2cccc(C(F)(F)F)c2)sc2c1CCCC2`: -0.94%; `Cc1cccc(NCC(=O)N/N=C/c2ccccc2O)c1`: -1.08%; `CCN(CC)CCNC1=CC(=O)OC12CCCCC2`: -1.78%.
Next, `Cc1ccc(-c2nc3ncccn3c2NC2CCCCC2)o1`: -5.26%; `CC(=O)c1c(C)[nH]c(C(=O)N2CCCC(C)C2)c1C` (stereo not drawn): -1.56%.
Next, `CCOC(=O)C1=C(C)N=c2s/c(=C\c3cc([N+](=O)[O-])ccc3N3CCOCC3)c(=O)n2C1c1ccc(OC)c(OC)c1` (stereo not drawn): 0.23%.
For the molecule `Cc1ccc2nc(NC(=O)CCCN3C(=S)NC(C)(C)CC3C)sc2c1` (stereo not drawn), the activation was 2.74%.
On to `COc1ccccc1C1SC(NC(C)=O)=NN1C(C)=O` (stereo not drawn), for which the activation was 4.02%.
The figure for `CCCn1c(=O)c2c(nc3n2CC(C)CN3c2cccc(Cl)c2)n(C)c1=O` (stereo not drawn) is 3.55%; for `CC(C)C(NS(=O)(=O)c1cccc2nsnc12)C(=O)NC1CCCC1` (stereo not drawn) it is -3.04%; for `CC(NC(=O)c1ccco1)c1nnc2n1CCN(Cc1cccc(F)c1)CC2` (stereo not drawn) it is 17.5%.
Take `CCN(CC)S(=O)(=O)c1ccc(-c2csc(=Nc3ccccc3OC)n2CC)cc1`: the activation was 28.4% (active).
On to `Cc1ccc(-c2[nH]c(=S)[nH]c(=O)c2C#N)cc1`, for which the activation is -2.95%.
For `O=C(Cn1ncc2c(=O)oc3ccccc3c21)Nc1nc2ccccc2s1`, the activation was -0.55%.
For the molecule `N=C(N)SCc1csc2c1CCCC2`, the activation was 1.33%.
Next, `CC(C)CC(NC(=O)C(C)NC(=O)CNC(=O)C(NC=O)C(C)C)C(=O)NC(C)C(=O)NC(C(=O)NC(C(=O)NC(C(=O)NC(Cc1c[nH]c2ccccc12)C(=O)NC(CC(C)C)C(=O)NC(Cc1c[nH]c2ccccc12)C(=O)NC(CC(C)C)C(=O)NC(Cc1c[nH]c2ccccc12)C(=O)NC(CC(C)C)C(=O)NC(Cc1c[nH]c2ccccc12)C(=O)NCCO)C(C)C)C(C)C)C(C)C` (stereo not drawn): 101% (active); `COc1ccc(-c2nc(-c3ccc(NC(=O)c4ccc(Br)o4)cc3)no2)cc1OC`: 7.05%; `COc1cccc(Nc2nc(Nc3cc(C)ccc3C)nc(N3CCOCC3)n2)c1`: 8.14%.
The figure for `CCOc1ccc(-c2ccc(/C=C3/C(=N)N4C=C(C)SC4=NC3=O)o2)c([N+](=O)[O-])c1` is -0.37%; for `CC(=O)Cc1nsc(Nc2ccc(C)c(Cl)c2)n1` it is 3.54%; for `O=C(Nc1nc2c(s1)-c1cccc3cccc-2c13)C1CC1` it is -2.94%.
On to `O=C(NCCCN1CCOCC1)/C(=C/c1ccc(-c2cccc(C(F)(F)F)c2)o1)NC(=O)c1ccc(Cl)cc1`, for which the activation is 23.3%.
As for `COc1ccc(-c2onc(C(F)(F)F)c2-c2ccc(Cl)cc2)c(O)c1`, the activation is 0.9%.
The figure for `CC(=O)Oc1ccccc1N1C(=O)c2cccc([N+](=O)[O-])c2C1=O` is 28.3% (active).
On to `COc1cc(/C=C/c2[nH]c(=O)[nH]c(=O)c2[N+](=O)[O-])ccc1OC(C)C`, for which the activation was -3.99%.
Consider `COc1ccc(CC2(C)OC(c3ccc(C)c([N+](=O)[O-])c3)=NN2C(C)=O)cc1` (stereo not drawn), for which the activation is -3.14%.
As for `COc1ccccc1-c1nnc(C2CCN(S(=O)(=O)c3cccc(C#N)c3)CC2)o1`, the activation is -0.51%.
The figure for `CCn1c(=S)sc2c(=O)[nH]c(C)nc21` is -7.13%; for `O=C(CCNS(=O)(=O)c1ccc2[nH]c(=O)ccc2c1)N1CCC(N2CCCCC2)CC1` it is -4.32%; for `CCc1c(C)nc2c(C(=O)NCCc3ccccc3)c[nH]n2c1=O` it is 1.59%.
Regarding `CC(C)c1ccc(/C=N\NC(=O)Cn2c(-c3nonc3N)nc3ccccc32)cc1`, the activation was 0.86%.
`CC(=O)Nc1ccc(NC(=O)c2sc3ccccc3c2Cl)cc1`: the activation was 1%.
Next, `Clc1ccc(-n2ncc3c(NCc4ccco4)ncnc32)cc1`: 3.54%; `COc1ccc(C2C3=C(CCCC3=O)Nc3nc(SC)nn32)c(OC)c1` (stereo not drawn): 1.74%; `CC(C)C[C@@H]1NC(=O)[C@H]2CN(Cc3cn(C)nc3-c3ccccc3)CCN2C1=O`: 3.84%.
The figure for `CN1CCN(C(=O)c2cc3c(=O)[nH]c4ccccc4c3s2)CC1` is -2.02%; for `NC(=O)C1CCN(S(=O)(=O)c2ccc3c(c2)OCC(=O)N3)CC1` it is -1.83%.
For `CCC1Oc2ccccc2N(CC(=O)NC2CCCCCC2)C1=O` (stereo not drawn), the activation was -3.51%.
Next, `COc1ccc(CCNc2cc(C)nc(Nc3ccc(-n4ccnc4)cc3)n2)cc1`: 41.2% (active); `O=C(CCCn1c2ccccc2c(=O)c2ccccc21)Nc1cccc(Cl)c1`: 6.83%; `Cc1ccc2c(c1)NC(C)(C)c1ssc(=Nc3ccc(S(=O)(=O)Nc4nccc(C)n4)cc3)c1-2`: 6.63%.
Next, `O=C1OC(c2ccc(Br)cc2)=N/C1=C\c1ccc(Br)cc1`: 0.61%; `CC(C)c1ccc(Cn2ccc3c4c(N)nc(NC5CC5)nc4ccc32)cc1`: 104% (active).
Turning to `CCOc1cc(OCC)cc(C(=O)Nc2ccc(Br)cn2)c1`, the activation was 8.34%.
Turning to `Cc1ccc(S(=O)(=O)c2cc3cc([N+](=O)[O-])ccc3oc2=O)cc1C`, the activation was -3.29%.
`O=S(=O)(c1ccc(-c2csc(=Nc3cccc(Cl)c3)n2CCCO)cc1)N1CCCCC1`: the activation is 14.5%.
With `Cc1ccc(NC(=O)/C(=C\c2ccco2)NC(=O)c2cccc(C)c2)cc1`, the activation was 0.99%.
Next, `O=c1c2sc3ccccc3c2n(CCN2CCOCC2)c(=O)n1Cc1ccccn1`: 1.89%.
Next, `Cc1noc(C)c1S(=O)(=O)N1CCC(C(=O)N2CCCCC2C)CC1` (stereo not drawn): -1.12%.
Take `Cc1ccc(COc2cccc3c2CCN(C)C3=O)cc1`: the activation is -4.68%.
Take `CC(C(=O)O)n1ncn2cccc2c1=O` (stereo not drawn): the activation was 0.45%.
Take `CCN(c1ccccc1)c1ncnc2c1cnn2-c1ccc(Cl)cc1`: the activation is 5.9%.
The figure for `CSc1ncc(Cl)c(C(=O)Nc2nc3ccc(S(C)(=O)=O)cc3s2)n1` is -3.08%; for `CCOC(=O)c1c(NC(=O)c2ccc(Cl)cc2Cl)sc(C(=O)Nc2ccccc2F)c1C` it is -10.1%; for `CNc1nc2c(-c3ccc(Cl)cc3)nnn2c2ccccc12` it is 16.9%.
Consider `CCOC(=O)c1cnc2c(OC)cccc2c1NC1CCCCCC1`, for which the activation is 18.4%.
Next, `O=[N+]([O-])c1ccc2nc(SCc3ccc(I)cc3)sc2c1`: 3.08%; `Cc1ccc(-n2ncc3c(=O)n(CC(=O)Nc4cccc(Cl)c4)cnc32)cc1C`: -0.5%; `O=C(NCCc1nnc2n1CCN(Cc1ccccc1-c1ccco1)CC2)C1CCCO1` (stereo not drawn): -0.22%.
Next, `CCOC(=O)c1cnc2ccc(OCC)cc2c1Nc1ccccc1OC`: 0.37%.
The figure for `Cc1ccc(-c2nnc(SCC(=O)NCc3ccccc3Cl)nc2-c2ccc(C)cc2)cc1` is -2.15%.
In the case of `Cc1cccc(C2c3[nH]c4ccccc4c3CCN2C(=O)CCN2CCCCO2)n1` (stereo not drawn), the activation was 2.25%.
With `CCOc1ccc(-c2cc(C(=O)N/N=C/c3ccc(O)c(OCC)c3)[nH]n2)cc1`, the activation was -0.84%.
Regarding `CC1CCCCC1NS(=O)(=O)c1ccc2c(c1)CCN2C(=O)C1CC1` (stereo not drawn), the activation is -8.17%.
Take `O/N=C(\C=N\O)C12CC3CC(CC(C3)C1)C2`: the activation was -1.69%.
Next, `O=C(Nc1cc(Cl)ccc1Cl)c1ccccc1O`: 26.9% (active).
Take `OCCC1CN(Cc2ccc3nonc3c2)CCN1Cc1ccc(F)c(F)c1` (stereo not drawn): the activation is 11.5%.
Next, `O=c1ccc(=O)n(CN(c2ccccc2)c2ccccc2)[nH]1`: 4.24%.
Next, `O=C(Nc1ccc(F)cc1)N1CCN(c2ccc3nnc(-c4ccc(F)cc4)n3n2)CC1`: -0.4%; `CC[n+]1c(/C=C2\Sc3ccc(C)cc3N2CCO)ccc2ccccc21`: 31.2% (active).
Next, `COc1ccc(CCNc2ncnc3c2oc2ccccc23)cc1OC`: 44.3% (active); `CC(C)C[C@H]1NC(=O)[C@H]2CN(C(=O)c3cccc(Cl)c3)CCN2C1=O`: -3.06%; `COc1ccc(CCNc2ccnc(Nc3ccc(-n4ccnc4)cc3)n2)cc1`: 38.8% (active).
For `Cc1ccc(-c2cc(=O)c3cc(Cl)ccc3o2)cc1`, the activation is -6.67%.
As for `COc1ccc(/C=N/NC(=O)COc2c(OC)cc([N+](=O)[O-])cc2[N+](=O)[O-])c(O)c1`, the activation was -9.14%.
On to `COc1ccc(-c2nc(Nc3ccc(C)c(Cl)c3)c3ccccc3n2)cc1OC`, for which the activation was 12.1%.
